Of roughly 7,900 targets only a part is listed; those with a hit were picked by preference. About 0.6% of all pairs of compound and target were hits.
What was measured:
Experiment in all cases: log2 fold change, soluble protein after heating vs DMSO (PISA); higher = thermal stabilisation; K562 cells, 10 uM, 30 min; active = over 0.2 and 3.5 SD of the protein, either way, in both replicates (recomputed)
sotrastaurin = compound: CN1CCN(c2nc(C3=C(c4c[nH]c5ccccc45)C(=O)NC3=O)c3ccccc3n2)CC1 [sotrastaurin]
In short: (§1)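 K562 cells at 2×10^6 cells/mL were given 10 μM compound for 30 min. Aliquots then went through 3 min of heating across 48°C-58°C, were pooled, and were extracted in PBS with 0.5% NP-40 at 4°C, and the supernatant after 21,000xg for 90 min was quantified by TMTpro 16plex LC-MS/MS with channel sums equalised. Thermal stability relative to control samples, from duplicates, is given as log2 fold change.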

alvocidib = compound: CN1CC[C@H](c2c(O)cc(O)c3c(=O)cc(-c4ccccc4Cl)oc23)[C@H](O)C1 [alvocidib]
In short: as §1

Tubastatin A = compound: CN1CCc2c(c3ccccc3n2Cc2ccc(C(=O)NO)cc2)C1 [Tubastatin A]
In short: as §1

rucaparib = compound: CNCc1ccc(-c2[nH]c3cc(F)cc4c3c2CCNC4=O)cc1 [rucaparib]
In short: as §1

encorafenib = compound: COC(=O)N[C@@H](C)CNc1nccc(-c2cn(C(C)C)nc2-c2cc(Cl)cc(NS(C)(=O)=O)c2F)n1 [encorafenib]
In short: as §1

filanesib = compound: CON(C)C(=O)N1N=C(c2cc(F)ccc2F)S[C@@]1(CCCN)c1ccccc1 [filanesib]
In short: as §1

zotarolimus = compound: CO[C@H]1C[C@@H]2CC[C@@H](C)[C@@](O)(O2)C(=O)C(=O)N2CCCC[C@H]2C(=O)O[C@H]([C@H](C)C[C@@H]2CC[C@H](n3cnnn3)[C@H](OC)C2)CC(=O)[C@H](C)/C=C(\C)[C@@H](O)[C@@H](OC)C(=O)[C@H](C)C[C@H](C)/C=C/C=C/C=C/1C [zotarolimus]
In short: as §1

idasanutlin = compound: COc1cc(C(=O)O)ccc1NC(=O)[C@@H]1N[C@@H](CC(C)(C)C)[C@](C#N)(c2ccc(Cl)cc2F)[C@H]1c1cccc(Cl)c1F [idasanutlin]
In short: as §1

[1] = compound: COc1cc2nc(-c3cc(F)ccc3O)nc(N[C@@H]3CNC[C@H]3C(C)(C)O)c2cc1OC
In short: as §1

gefitinib = compound: COc1cc2ncnc(Nc3ccc(F)c(Cl)c3)c2cc1OCCCN1CCOCC1 [gefitinib]
In short: as §1

lapatinib = compound: CS(=O)(=O)CCNCc1ccc(-c2ccc3ncnc(Nc4ccc(OCc5cccc(F)c5)c(Cl)c4)c3c2)o1 [lapatinib]
In short: as §1

pictilisib = compound: CS(=O)(=O)N1CCN(Cc2cc3nc(-c4cccc5[nH]ncc45)nc(N4CCOCC4)c3s2)CC1 [pictilisib]
In short: as §1

[2] = compound: CNC(=O)C1=CC=CC=C1NC2=NC(=NC=C2Cl)NC3=C(C=C(C=C3)N4CCOCC4)OC
In short: as §1

[3] = compound: COC1=CC=C(C=C1)CN2C=CC3=C2C=C(C=C3)C(=O)NO
In short: as §1

saracatinib = compound: CN1CCN(CCOc2cc(OC3CCOCC3)c3c(Nc4c(Cl)ccc5c4OCO5)ncnc3c2)CC1 [saracatinib]
In short: as §1

defactinib = compound: CNC(=O)c1ccc(Nc2ncc(C(F)(F)F)c(NCc3nccnc3N(C)S(C)(=O)=O)n2)cc1 [defactinib]
In short: as §1

[4] = compound: CNc1nc(-c2ccc3c(N)n[nH]c3c2)cc(N2C[C@@H](C(=O)NC3CCCCC3)CC[C@H]2C)n1
In short: as §1

[5] = compound: COC(=O)[C@H](CCSC)NC(=O)C1=C(C=C(C=C1)NC[C@H](CS)N)C2=CC=CC=C2
In short: as §1

alisertib = compound: COc1cc(Nc2ncc3c(n2)-c2ccc(Cl)cc2C(c2c(F)cccc2OC)=NC3)ccc1C(=O)O [alisertib]
In short: as §1

[6] = compound: COc1cccc2cc(-c3nc([C@H]4CC[C@H](C(=O)O)CC4)n4ncnc(N)c34)[nH]c12
In short: as §1

Measured: log2 fold change

S100A10 (UniProt P60903)
Sequence of UniProt P60903 (P60903 whole entry, looked up): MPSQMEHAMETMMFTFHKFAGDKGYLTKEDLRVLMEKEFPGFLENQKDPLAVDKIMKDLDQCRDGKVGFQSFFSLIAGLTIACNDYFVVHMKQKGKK
inactive: sotrastaurin -0.147 | alvocidib -0.293 | Tubastatin A 0.195 | rucaparib -0.038 | encorafenib -0.293 | filanesib -0.143 | zotarolimus -0.045 | idasanutlin 0.165 | [1] 0.093 | gefitinib 0.305 | lapatinib 0.01 | pictilisib -0.056

RBM48 isoform 2 (UniProt Q5RL73)
inactive: sotrastaurin -0.001 | alvocidib -0.011 | Tubastatin A 0.016 | [2] -0.065 | [3] -0.046 | filanesib -0.049 | zotarolimus -0.076 | idasanutlin 0.04 | [1] -0.046 | gefitinib -0.024 | lapatinib 0.011 | pictilisib -0.083

RPAIN isoform 8 (UniProt Q86UA6)
Sequence of UniProt Q86UA6 (Q86UA6 whole entry, looked up): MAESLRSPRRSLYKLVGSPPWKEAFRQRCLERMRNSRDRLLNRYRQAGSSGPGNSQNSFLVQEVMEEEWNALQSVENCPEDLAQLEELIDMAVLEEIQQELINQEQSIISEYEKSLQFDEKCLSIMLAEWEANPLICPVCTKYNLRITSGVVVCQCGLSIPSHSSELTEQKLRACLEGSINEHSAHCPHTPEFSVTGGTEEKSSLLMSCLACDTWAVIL
inactive: saracatinib -0.036 | sotrastaurin -0.09 | alvocidib -0.036 | Tubastatin A -0.016 | defactinib -0.231 | [4] -0.082 | [5] 0.094 | [3] -0.055 | filanesib 0.006 | zotarolimus 0.028 | idasanutlin 0.109 | [1] -0.061 | lapatinib -0.063

RAB3IL1 (UniProt E9PK89)
inactive: sotrastaurin -0.082 | alvocidib 0.009 | Tubastatin A -0.095 | [2] -0.011 | defactinib -0.016 | rucaparib -0.074 | encorafenib 0.084 | [5] 0.045 | [3] 0.031 | filanesib -0.22 | zotarolimus 0.093 | idasanutlin -0.035 | [1] 0.097 | gefitinib -0.034 | lapatinib 0.063 | pictilisib -0.075

RPS3A (UniProt D6R9B6)
inactive: saracatinib -0.125 | sotrastaurin 0.202 | Tubastatin A 0.051 | [4] -0.086 | filanesib 0.228 | idasanutlin 0.079

RBBP6 (UniProt Q7Z6E9)
Sequence of UniProt Q7Z6E9 (Q7Z6E9 whole entry, looked up): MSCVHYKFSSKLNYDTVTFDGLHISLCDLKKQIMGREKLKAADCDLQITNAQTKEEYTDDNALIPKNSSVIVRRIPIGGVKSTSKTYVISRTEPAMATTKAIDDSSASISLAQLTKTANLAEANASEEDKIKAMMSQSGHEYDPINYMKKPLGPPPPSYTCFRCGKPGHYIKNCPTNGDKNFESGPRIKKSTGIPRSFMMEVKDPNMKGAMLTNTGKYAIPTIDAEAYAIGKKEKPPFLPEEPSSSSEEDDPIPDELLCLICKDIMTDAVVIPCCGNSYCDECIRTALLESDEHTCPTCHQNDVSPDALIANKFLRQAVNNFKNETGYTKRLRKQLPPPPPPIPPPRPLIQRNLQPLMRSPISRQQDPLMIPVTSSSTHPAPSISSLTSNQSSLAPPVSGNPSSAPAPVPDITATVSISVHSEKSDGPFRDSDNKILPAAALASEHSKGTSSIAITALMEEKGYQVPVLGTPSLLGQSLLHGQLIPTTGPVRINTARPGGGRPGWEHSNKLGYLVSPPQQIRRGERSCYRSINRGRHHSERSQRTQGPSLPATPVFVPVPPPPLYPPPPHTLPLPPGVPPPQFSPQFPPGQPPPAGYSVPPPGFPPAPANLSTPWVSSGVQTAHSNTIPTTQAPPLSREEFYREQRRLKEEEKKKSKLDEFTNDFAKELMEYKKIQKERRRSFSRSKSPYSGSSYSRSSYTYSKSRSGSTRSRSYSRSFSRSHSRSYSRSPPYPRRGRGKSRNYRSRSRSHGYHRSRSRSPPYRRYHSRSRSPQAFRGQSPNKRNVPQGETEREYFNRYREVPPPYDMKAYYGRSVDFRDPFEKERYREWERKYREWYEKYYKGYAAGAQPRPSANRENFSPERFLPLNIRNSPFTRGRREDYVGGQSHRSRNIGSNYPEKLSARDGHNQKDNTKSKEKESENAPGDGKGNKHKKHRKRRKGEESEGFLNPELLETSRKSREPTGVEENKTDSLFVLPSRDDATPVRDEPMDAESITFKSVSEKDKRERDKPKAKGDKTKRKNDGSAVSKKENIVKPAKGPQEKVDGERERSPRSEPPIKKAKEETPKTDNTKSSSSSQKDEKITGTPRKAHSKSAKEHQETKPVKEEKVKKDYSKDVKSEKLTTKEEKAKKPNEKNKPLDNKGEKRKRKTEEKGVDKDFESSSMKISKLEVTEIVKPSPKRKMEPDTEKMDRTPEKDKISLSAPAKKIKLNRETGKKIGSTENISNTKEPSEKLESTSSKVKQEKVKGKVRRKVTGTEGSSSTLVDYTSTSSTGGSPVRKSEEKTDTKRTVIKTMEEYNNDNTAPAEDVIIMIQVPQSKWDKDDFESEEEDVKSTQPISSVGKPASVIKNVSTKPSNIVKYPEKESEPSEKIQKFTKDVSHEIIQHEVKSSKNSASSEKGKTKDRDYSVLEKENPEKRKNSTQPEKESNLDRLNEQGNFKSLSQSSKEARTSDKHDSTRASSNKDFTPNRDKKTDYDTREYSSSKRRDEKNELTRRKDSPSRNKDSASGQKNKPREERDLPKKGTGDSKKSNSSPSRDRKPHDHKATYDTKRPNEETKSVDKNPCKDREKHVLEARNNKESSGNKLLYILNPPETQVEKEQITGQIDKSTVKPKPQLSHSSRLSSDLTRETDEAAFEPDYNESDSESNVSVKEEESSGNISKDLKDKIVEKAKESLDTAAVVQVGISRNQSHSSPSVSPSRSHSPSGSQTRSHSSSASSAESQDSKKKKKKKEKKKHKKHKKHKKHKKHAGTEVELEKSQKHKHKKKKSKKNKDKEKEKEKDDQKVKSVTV
active: filanesib 0.468
inactive: sotrastaurin 0.11 | alvocidib -0.17 | Tubastatin A 0.074 | [2] -0.006 | defactinib -0.056 | rucaparib 0.067 | encorafenib 0.055 | [5] 0.04 | [3] 0.101 | zotarolimus -0.052 | idasanutlin 0.089 | alisertib 0.044 | [1] -0.099 | gefitinib -0.02 | [6] 0.146 | lapatinib 0.101 | pictilisib 0.016

SCLT1 (UniProt Q96NL6)
Sequence of UniProt Q96NL6 (Q96NL6 whole entry, looked up): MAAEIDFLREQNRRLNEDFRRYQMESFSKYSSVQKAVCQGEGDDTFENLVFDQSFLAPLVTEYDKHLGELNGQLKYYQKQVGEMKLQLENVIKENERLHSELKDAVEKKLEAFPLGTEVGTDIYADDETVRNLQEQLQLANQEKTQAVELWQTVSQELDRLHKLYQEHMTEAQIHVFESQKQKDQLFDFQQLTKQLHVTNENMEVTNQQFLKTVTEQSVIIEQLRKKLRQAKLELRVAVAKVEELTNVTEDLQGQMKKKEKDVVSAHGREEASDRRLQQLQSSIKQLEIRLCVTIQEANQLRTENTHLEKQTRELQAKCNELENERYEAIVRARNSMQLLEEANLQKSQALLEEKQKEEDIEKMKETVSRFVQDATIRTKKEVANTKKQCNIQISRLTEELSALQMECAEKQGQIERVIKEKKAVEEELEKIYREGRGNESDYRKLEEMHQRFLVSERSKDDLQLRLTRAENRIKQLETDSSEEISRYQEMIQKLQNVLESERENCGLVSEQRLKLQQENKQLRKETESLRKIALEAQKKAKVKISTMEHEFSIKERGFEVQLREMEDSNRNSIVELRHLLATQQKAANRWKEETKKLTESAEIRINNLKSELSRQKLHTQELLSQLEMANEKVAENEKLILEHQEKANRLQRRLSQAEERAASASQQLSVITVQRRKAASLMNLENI
inactive: saracatinib 0.073 | sotrastaurin -0.095 | alvocidib 0 | Tubastatin A 0.116 | defactinib -0.047 | [4] 0.121 | [5] -0.087 | filanesib -0.063 | zotarolimus 0.079 | alisertib -0.205 | gefitinib -0.022 | [6] 0.046 | pictilisib 0.185
active: [3] 0.433

RAB3D (UniProt O95716)
inactive: saracatinib 0.295 | alvocidib 0.126 | Tubastatin A 0.024 | [2] 0.022 | defactinib 0.064 | rucaparib -0.021 | [4] -0.016 | encorafenib -0.043 | [5] -0.094 | zotarolimus -0.08 | idasanutlin 0.026 | alisertib 0.007 | [1] 0.002 | gefitinib 0.243 | [6] -0.07 | lapatinib 0.002 | pictilisib -0.153

RMDN2 isoform 2 (UniProt Q96LZ7)
Sequence of UniProt Q96LZ7 (Q96LZ7 whole entry, looked up): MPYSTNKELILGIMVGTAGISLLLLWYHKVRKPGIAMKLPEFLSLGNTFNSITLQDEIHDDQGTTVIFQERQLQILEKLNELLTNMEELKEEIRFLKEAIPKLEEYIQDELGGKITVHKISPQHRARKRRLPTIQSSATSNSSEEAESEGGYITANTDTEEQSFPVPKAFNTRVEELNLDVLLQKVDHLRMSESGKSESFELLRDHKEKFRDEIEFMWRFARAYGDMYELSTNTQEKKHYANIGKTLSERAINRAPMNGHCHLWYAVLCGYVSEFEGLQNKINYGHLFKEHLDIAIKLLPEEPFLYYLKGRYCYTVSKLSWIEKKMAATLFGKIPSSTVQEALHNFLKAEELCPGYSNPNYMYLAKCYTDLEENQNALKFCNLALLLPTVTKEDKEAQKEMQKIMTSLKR
inactive: defactinib -0.218 | [5] -0.206 | [3] 0.008 | alisertib 0.389 | gefitinib -0.418 | [6] 0.191

SCYL3 isoform 2 (UniProt Q8IZE3)
inactive: saracatinib 0.014 | alvocidib 0.142 | Tubastatin A -0.063 | [2] -0.042 | defactinib -0.014 | rucaparib 0.06 | [4] -0.009 | encorafenib 0.021 | [5] -0.025 | [3] 0.017 | zotarolimus 0.008 | idasanutlin -0.117 | alisertib 0.063 | [1] 0.039 | gefitinib 0.063 | [6] 0.032 | lapatinib -0.084 | pictilisib 0.018

SAP30 (UniProt O75446)
Sequence of UniProt O75446 (O75446 whole entry, looked up): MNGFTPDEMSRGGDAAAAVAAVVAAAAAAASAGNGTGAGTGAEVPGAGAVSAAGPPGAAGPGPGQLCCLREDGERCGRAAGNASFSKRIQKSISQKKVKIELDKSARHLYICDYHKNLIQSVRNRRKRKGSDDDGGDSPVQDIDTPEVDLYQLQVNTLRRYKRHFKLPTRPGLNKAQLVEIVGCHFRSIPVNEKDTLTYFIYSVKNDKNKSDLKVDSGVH
inactive: saracatinib -0.018 | sotrastaurin -0.185 | alvocidib -0.035 | [2] 0.121 | defactinib -0.003 | [4] 0.014 | [5] 0.044 | [3] 0.089 | filanesib 0.044 | zotarolimus 0.047 | idasanutlin 0.024 | alisertib -0.015 | [1] -0.059 | gefitinib 0.003 | [6] -0.095 | lapatinib -0.035 | pictilisib -0.068

SDCBP isoform 2 (UniProt O00560)
Sequence of UniProt O00560 (O00560 whole entry, looked up): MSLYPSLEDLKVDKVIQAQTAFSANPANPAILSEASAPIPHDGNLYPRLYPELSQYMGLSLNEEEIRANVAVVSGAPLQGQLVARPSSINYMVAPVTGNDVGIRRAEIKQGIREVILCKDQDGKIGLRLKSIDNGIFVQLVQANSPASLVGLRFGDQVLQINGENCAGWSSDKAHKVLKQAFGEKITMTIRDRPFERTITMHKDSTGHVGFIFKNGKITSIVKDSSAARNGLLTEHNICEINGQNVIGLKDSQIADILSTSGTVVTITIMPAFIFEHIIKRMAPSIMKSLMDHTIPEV
active: [4] -0.756
inactive: saracatinib -0.175 | sotrastaurin 0.042 | Tubastatin A -0.301 | [2] 0.115 | rucaparib -0.036 | encorafenib 0.032 | filanesib -0.08 | alisertib -0.236 | [1] 0.045 | gefitinib -0.054 | [6] 0.034 | lapatinib -0.04 | pictilisib 0.228

SEMG2 (UniProt Q02383)
Sequence of UniProt Q02383 (Q02383 whole entry, looked up): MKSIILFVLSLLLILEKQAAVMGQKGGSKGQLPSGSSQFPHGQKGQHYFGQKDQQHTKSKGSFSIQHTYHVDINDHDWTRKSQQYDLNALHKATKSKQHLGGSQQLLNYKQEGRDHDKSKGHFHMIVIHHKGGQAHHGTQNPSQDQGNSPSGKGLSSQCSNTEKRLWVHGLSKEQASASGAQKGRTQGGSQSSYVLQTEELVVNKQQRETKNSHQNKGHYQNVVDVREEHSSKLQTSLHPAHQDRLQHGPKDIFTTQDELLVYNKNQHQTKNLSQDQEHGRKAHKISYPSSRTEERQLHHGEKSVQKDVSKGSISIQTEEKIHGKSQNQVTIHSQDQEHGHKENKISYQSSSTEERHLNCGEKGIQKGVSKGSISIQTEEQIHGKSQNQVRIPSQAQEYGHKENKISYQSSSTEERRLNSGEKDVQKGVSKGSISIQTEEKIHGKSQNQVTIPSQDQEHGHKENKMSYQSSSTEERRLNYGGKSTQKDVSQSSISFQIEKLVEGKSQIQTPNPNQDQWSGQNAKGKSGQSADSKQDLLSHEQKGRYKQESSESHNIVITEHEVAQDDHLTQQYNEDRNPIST
inactive: sotrastaurin -0.016 | alvocidib 0.206 | Tubastatin A 0.025 | rucaparib -0.033 | encorafenib -0.011 | filanesib -0.002 | zotarolimus -0.021 | idasanutlin -0.135 | alisertib 0.005 | gefitinib -0.008 | [6] 0.063 | pictilisib -0.021

RPS6KA3 (UniProt P51812)
inactive: saracatinib 0.021 | sotrastaurin -0.049 | alvocidib -0.046 | Tubastatin A 0.019 | defactinib -0.148 | rucaparib 0.006 | [4] -0.049 | encorafenib -0.01 | [5] -0.027 | [3] -0.013 | filanesib 0 | zotarolimus 0.033 | idasanutlin -0.008 | [1] -0.221 | gefitinib -0.033 | [6] 0.013 | lapatinib 0.011 | pictilisib -0.011

RBM26 isoform 3 (UniProt Q5T8P6)
inactive: sotrastaurin -0.052 | filanesib 0.004 | idasanutlin 0.167

RALGPS2 (UniProt Q86X27)
Sequence of UniProt Q86X27 (Q86X27 whole entry, looked up): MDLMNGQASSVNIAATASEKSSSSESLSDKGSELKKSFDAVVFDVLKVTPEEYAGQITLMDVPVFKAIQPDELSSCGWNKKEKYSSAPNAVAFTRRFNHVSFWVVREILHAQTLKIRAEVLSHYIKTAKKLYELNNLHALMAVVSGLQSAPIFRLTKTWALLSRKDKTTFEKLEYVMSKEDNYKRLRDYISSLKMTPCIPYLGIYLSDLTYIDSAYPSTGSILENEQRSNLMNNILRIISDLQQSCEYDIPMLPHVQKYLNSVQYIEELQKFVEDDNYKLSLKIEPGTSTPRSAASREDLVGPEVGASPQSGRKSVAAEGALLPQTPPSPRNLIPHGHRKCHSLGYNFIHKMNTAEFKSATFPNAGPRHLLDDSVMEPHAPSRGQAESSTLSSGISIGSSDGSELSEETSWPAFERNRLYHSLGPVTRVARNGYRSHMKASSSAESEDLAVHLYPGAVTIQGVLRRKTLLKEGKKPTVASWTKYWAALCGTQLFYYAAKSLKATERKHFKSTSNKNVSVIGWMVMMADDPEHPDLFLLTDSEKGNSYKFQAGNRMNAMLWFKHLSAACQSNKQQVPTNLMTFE
inactive: saracatinib -0.042 | alvocidib 0.192 | Tubastatin A 0.18 | [2] -0.098 | defactinib 0.176 | rucaparib -0.133 | [4] 0.159 | encorafenib 0.425 | [5] -0.101 | [3] 0.246 | zotarolimus 0.038 | idasanutlin -0.062 | alisertib 0.109 | [6] 0.132 | pictilisib 0.165
